Compound activity: PubChem, National Center for Advancing Translational Sciences (NCATS)
Sampled rows, rich in hits. Any-hit rate of the full collection: about 1.6%.
gsp antagonist: gsp mutant antagonism | gsp-mutant cells, cAMP HTRF, 30 min | Potency, µM (top dose mostly 76.9 µM), inactives show at the top dose activity change, negative = inhibition, actives largely listed as inhibitors | 340,000 tested, 0.4% active | AID 624288; calls by dose curve; cell line not stated here;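 further: intracellular cAMP measured with PDE inhibitor Ro 20-1724 present during compound exposure; potency means the concentration at half of the fitted maximal effect; on the % scale 0 is the no-effect control and ±100 the full control effect; nearly all actives have a fitted effect of over 65% in size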
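Measurement of cellular cAMP by homogeneous time-resolved fluorescence following a 30 min compound exposure at 37C. The PDE inhibitor […] was present throughout; the assay buffer was DPBS with 0.05% BSA and 0.005% Tween 20.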
KCNH2 WT inh: blocks the wildtype human KCNH2 potassium channel. AID 720551. 340,000 tested, 0.37% active. Q12809. activity change, % at 1.84 µM. U2OS, BacMam KCNH2, thallium flux FluxOr; stronger effect = lower value;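 active means maximum activity change below -70%; inconclusive means maximum activity change between -70% and -50%; inactive means maximum activity change above -50%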; further: on the % scale 0 is the no-effect control and ±100 the full control effect
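U2OS cells were transduced with wild-type KCNH2 virus (2.03 x 10^8 / mL) for 4 h at room temperature, then cultured overnight at 37 C. Thallium flux was read with FluxOr dye. Rate constants were normalized to DMSO controls.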
GRP78 ERSR act: ER stress response induction in glioma; U87-MG GRP78 promoter luciferase reporter, 16 h; Potency, µM, for inactives: top-dose activation, most hits filed as activators; 420,000 tested, 0.02% active; active means well fitted activation curve with a large enough effect; inconclusive means small, poorly fitted or top-dose-only effect; inactive means no such curve, though single readings can be large or run the other way; further: potency means the concentration at half of the fitted maximal effect; series mostly up to about 76 µM; % of control where 0% means no effect; nearly all actives have a fitted effect of over 35% in size
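ERSR induction read as luciferase luminescence (Bright-Glo, 10 min at room temperature) in stably transfected human U87-MG glioma cells exposed to compounds for 16 h, using GRP78 as sensor.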
pAkt inh: blocks phosphorylation of Akt; Neuro2A IGF-stimulated pAkt S473 HTRF, 20 min; stronger effect = lower value; activity change, % for hits at 50 µM; 360,000 tested, 0.32% active; AID 651550; in the data active means activity change below about -80%; inconclusive means mostly about -51% to -80%; further: on the % scale 0 is the no-effect control and ±100 the full control effect
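Neuro2A cells (4,500/well, DMEM with 0.5% FBS) were treated with compound at a single 50 µM final concentration, stimulated with 6 nM IGF for 20 min at 37 °C, and lysed. Phospho-Akt Ser473 was read by HTRF as 665/615 ratio ×10^4.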
KCNH2 3.1 inh: inhibitors of human KCNH2 3.1 potassium channel isoform; U2OS KCNH2 3.1, thallium flux FluxOr; stronger effect = lower value; activity change, % (tested at about 1.8 µM); 340,000 tested, 0.95% active; AID 720553;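 active means maximum activity change below -70%; inconclusive means maximum activity change from -70% to -50%; inactive means maximum activity change above -50%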;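 further: thallium influx rate constant from kinetic fluorescence after stimulation buffer; on the % scale 0 is the no-effect control and ±100 the full control effect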
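Steps: virus added to U2OS suspension (4 h, RT, dark); medium with 10% FBS added, cells plated, 37 C overnight; FluxOr/Red40 loading buffer 45 min RT; stimulation buffer, 2 min kinetic read; rate constant normalized.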
gsp agonist: gsp mutant agonism; gsp mutant cells, cAMP HTRF, 30 min; Potency, µM (highest dose often 76.9 µM), without a hit: at the highest dose activation (cAMP increase), hits mostly activators; 340,000 tested, 0.13% active; AID 624287; active means well fitted activation curve with a large enough effect; inconclusive means small, poorly fitted or top-dose-only effect, or another doubt; inactive means no such curve, though single readings can be large or run the other way; cell line not stated here;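 further: phosphodiesterase inhibitor Ro 20-1724 added with compounds to block cAMP breakdown; potency means the concentration at half of the fitted maximal effect; nearly all actives have a fitted effect of over 60% in size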
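Cells stably selected in G418 were plated at 2000/well, grown 16-24 hr, then given compounds in DMSO with the PDE inhibitor […] (300 uM solution added) for 30 min at 37C; cAMP was read by HTRF.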
* marks the source's active call; other numbers are inactive results; i = inactive; ? = inconclusive; · = no result shown; [ ] = another dose, or the depositor's remark.

SMILES	gsp antagonist	KCNH2 WT inh	GRP78 ERSR act	pAkt inh	KCNH2 3.1 inh	gsp agonist
CCN1CCN(C(=O)c2cnn(-c3ncc4c(n3)-c3ccccc3CCC4)c2COC)CC1	·	·	-3%	·	·	·
CCn1c(=S)[nH]c2c(c1=O)C(C)(C)Cc1ccccc1-2	34%	-3	-3%	i	0	2.8µM*
CCCC1(C)C(C#N)(C#N)C1(C#N)C#N	·	·	-14%	·	·	·
Cc1ccc(-n2c(Cc3cccs3)nnc2SCC(=O)Nc2ccc(F)c(F)c2)cc1	-9%	-77*	-6%	i	-15	5%
Nc1cccc[n+]1C(c1ccnc2ccccc12)[n+]1ccccc1N	·	·	-3%	·	·	·
Cc1c(C(=O)N2CCOc3ccccc3C2)sc2ncnc(NCCCN3CCOCC3)c12	·	·	-3%	·	·	·
O=C(Nc1ccccc1-c1cn2c(CN3CCNCC3)csc2n1)c1cnc2ccccc2n1	·	·	-12%	·	·	·
NC(=S)N/N=C/c1cccc(Br)c1	-2%	-11	-2%	i	1	7%[15.4 µM]
O=c1[nH]c(=S)c2[nH]cnc2[nH]1	·	·	-1%	·	·	·
COc1ccc2cc(Br)ccc2c1CC(=O)NC1CC(C)(C)NC(C)(C)C1	10%	-123*	-2%	i	-3	?
O=C(Nc1cccc(F)c1)c1ccc2c(c1)OCO2	-10%	-6	-7%	i	-3	0%
Cn1c(=O)c(NCCO)c2c3c(cccc31)C(=O)c1ccccc1-2	9%	-28	-6%	i	5	23%
O=C1C2C(c3ccccc3)C=CC(c3ccccc3)C2C(=O)N1CCCO (stereo not given)	-7%	3	-1%	-102%*	7	12%
COc1cccc(CNC(=O)c2c(OC)cc(=O)n3c2CCN(C(=O)c2csc(C)n2)CC3)c1	·	·	0%	·	·	·
C(=C\c1ccnc2ccccc12)/c1ccc(N2CCNCC2)cc1	·	·	-3%	·	·	·
Cc1cccc(C)c1NC(=S)N/N=C1\CC2CC=CC12 (stereo not given)	·	7	-1%	i	-131*	18%[15.4 µM]
COc1ccc(N2C(=O)C3CCCN3C2c2ccc(C)o2)cc1 (stereo not given)	50µM*	4	-3%	i	-2	-6%
CC(C)NC(=S)N(C)C1(c2ccccc2Cl)CCCCC1=O (stereo not given)	3%	-12	-3%	i	-93*	-3%
c1cnc2cc3c(cc2n1)[C@@H]1CNC[C@@H]3C1	·	·	-1%	·	·	·
COc1ccc(C(=O)NCC(C)(c2ccccc2)c2ccccc2)cc1S(=O)(=O)N1CCOCC1	35µM*	-3	-3%	i	-6	32%
COc1ccc(Cl)cc1NC(=O)CN(C)C(=O)CN1C(=O)NC(C)(c2ccc3ccccc3c2)C1=O (stereo not given)	?	-7	1%	i	-89*	2%
COc1ccccc1NS(=O)(=O)c1cccc(NC(=O)Cc2cccs2)c1	-2%	-14	-4%	i	4	10%[15.4 µM]
COc1ccc(CN2CCOc3ccc(CN4CCC(Oc5cccnc5)CC4)cc3C2)cc1C	·	·	-6%	·	·	·
CCC1C(=O)CC(c2ccc([N+](=O)[O-])cc2)NC1c1ccc([N+](=O)[O-])cc1 (stereo not given)	-8%	-14	-2%	i	-79*	-26%[15.4 µM]
Cc1cccc(C)c1-n1nnnc1S(=O)(=O)Cc1ccccc1Cl	-7%	-8	-1%	i	-94*	9%
SMILES	gsp antagonist	KCNH2 WT inh	GRP78 ERSR act	pAkt inh	KCNH2 3.1 inh	gsp agonist
O=C(CN1C(=O)COc2ccccc21)N1CCc2ccccc21	7%	-4	3%	-107%*	-4	-2%
O=C(Nc1ccccc1)c1ccc(Cl)c(S(=O)(=O)Nc2ccccc2)c1	·	·	0%	·	·	·
O=C(CN1C(=O)c2ccc(Br)cc2C1=O)NCC1CCCO1 (stereo not given)	13%	0	-3%	i	7	7.1µM*
O=C(CSCc1ccc(Cl)cc1)Nc1cc([N+](=O)[O-])ccc1O	?	6	-2%	i	-3	14%
CC(=O)c1cccc(NC(=O)COc2cc3oc(=O)c(CC(C)O)c(C)c3cc2Cl)c1 (stereo not given)	32µM*	-1	-4%	i	-9	6%[15.4 µM]
COc1ccc(/C=C/C(=O)NCC2Cc3cc(Cl)cc(-c4ncccn4)c3O2)cc1 (stereo not given)	·	·	-4%	·	·	·
COCC(=O)Nc1cc(C(=O)N2CCC(c3ccccc3)CC2)cc2nc(-c3ccccc3)n(C)c12	·	·	-5%	·	·	·
O=C(c1ccccc1)c1ccc(N2CCN(C(=O)c3cccc(F)c3F)CC2)c(F)c1	40µM*	6	-3%	i	3	?
COc1ccc(C)cc1NS(=O)(=O)c1cc(C)ccc1C	4%	0	-7%	i	-13	?
Cc1nc2ccc(S(=O)(=O)Nc3cc(-c4nc5cccnc5s4)ccc3C)cc2s1	10%	1	-1%	i	-24	39%
Cc1c(C(=O)N2CCCC2)sc2ncnc(NCCCN3CCOCC3)c12	·	·	-6%	·	·	·
CCCCn1c(NCCC)nc2c1c(=O)[nH]c(=O)n2C	7%	3	-1%	i	6	-13%
Cc1ccc(CSc2nnnn2C)cc1	5%	2	-3%	i	-98*	-42%
COc1ccc(OC)c(CN2CCOc3ccc(C(O)c4cccnc4)cc3C2)c1 (stereo not given)	·	·	-3%	·	·	·
CCOc1ccc(/C=N/NC(=O)c2ccc(O)cc2)cc1CN1CC2CC(C1)c1cccc(=O)n1C2 (stereo not given)	40µM*	7	3%	i	3	·
COc1ccc(-n2c(=S)[nH]c3cc(C(=O)NCc4ccccc4OC)ccc3c2=O)c(OC)c1	-35%	21	-5%	i	8	3%[15.4 µM]
CCOC(=O)c1cccc(NC(=O)c2cnc3ccccc3n2)c1	-26%	0	-8%	-96%*	-3	-13%
CCn1c(=O)n(CC)c2cc(N3CCCC3)c(NC(=O)c3ccc(F)cc3)cc21	?	33	-3%	i	10	-18%
CCC(c1nnc(SCC(=O)Nc2ccc(N3CCOCC3)cc2)n1Cc1ccccc1)N(C)C (stereo not given)	-5%	8	-4%	i	-3	5%
CCCN(CC1CC1)C(=O)COc1ccccc1C(=O)NCc1ccccc1	?	-2	-6%	-110%*	1	-14%
O=C(CSc1ncn[nH]1)N1N=C2/C(=C/c3ccccc3)CCCC2C1c1ccccc1 (stereo not given)	35µM*	-2	-3%	i	20	?
COc1cccc(C(=O)c2c[nH]c(C(=O)NCc3ccco3)c2)c1	-13%	1	1%	-112%*	·	?
N#Cc1c(C(F)(F)F)cc(-c2ccc(Cl)cc2)[nH]c1=O	35µM*	3	-4%	i	13	24%
